An excerpt weighted towards active compounds, which were near 2.5% of everything screened.
PG9 binder: small molecules binding HIV-1 gp120 antibody PG9; TR-FRET gp120-PG9 antibody binding; inhibition, % at 6.7 µM; hit rate 0.43% among 360,000; AID 624416; in the data active = inhibition above about 8.5%
ABCB6 inh MLPCN: human ABCB6 transporter inhibition | K562-ABCB6 porphyrin accumulation, flow cytometry, 1 h; stronger effect = lower value | hit rate 0.19% among 360,000 | fluorescence ratio to DMSO, % at 10 µM;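 active = fluorescence ratio to DMSO below 75%, the collection mean minus 3 SD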;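 note: signal is porphyrin accumulated inside mitochondria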
Target sequence (Q9NP58 whole entry, looked up): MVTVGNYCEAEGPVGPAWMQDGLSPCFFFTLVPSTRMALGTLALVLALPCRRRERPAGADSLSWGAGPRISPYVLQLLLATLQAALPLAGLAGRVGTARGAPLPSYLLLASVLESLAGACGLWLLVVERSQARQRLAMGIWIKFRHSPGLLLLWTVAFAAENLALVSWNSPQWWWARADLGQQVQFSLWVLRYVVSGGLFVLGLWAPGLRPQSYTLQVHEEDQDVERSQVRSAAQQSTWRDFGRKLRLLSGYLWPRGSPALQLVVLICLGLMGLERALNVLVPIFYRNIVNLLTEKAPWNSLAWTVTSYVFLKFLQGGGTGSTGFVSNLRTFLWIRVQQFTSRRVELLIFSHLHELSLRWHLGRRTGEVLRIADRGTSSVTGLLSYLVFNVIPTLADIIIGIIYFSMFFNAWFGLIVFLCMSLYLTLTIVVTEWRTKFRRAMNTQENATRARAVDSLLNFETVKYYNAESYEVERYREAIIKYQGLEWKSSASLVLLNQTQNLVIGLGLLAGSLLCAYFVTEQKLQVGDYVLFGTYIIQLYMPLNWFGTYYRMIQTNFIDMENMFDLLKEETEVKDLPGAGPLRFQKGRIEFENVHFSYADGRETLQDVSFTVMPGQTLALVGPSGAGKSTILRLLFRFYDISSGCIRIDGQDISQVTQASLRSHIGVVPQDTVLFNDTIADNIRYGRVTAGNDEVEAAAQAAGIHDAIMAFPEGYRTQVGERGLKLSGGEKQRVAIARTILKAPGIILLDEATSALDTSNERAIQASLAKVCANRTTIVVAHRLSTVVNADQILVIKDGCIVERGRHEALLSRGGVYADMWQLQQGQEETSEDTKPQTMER
rCAG RNA binder: binds r(CAG) RNA repeats; r(CAG) RNA repeat, TO-PRO-1 dye displacement fluorescence; inhibition, % at 3 µM; hit rate 1.3% among 370,000; AID 651821;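 active = inhibition above the plate cutoff, the mean of all test compounds on that plate plus 3 SD, cut at about 35% in these data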;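 note: higher means more dye released from RNA so lower well fluorescence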
Granule exo inh: blocks lytic granule exocytosis | AID 651702 | inhibition, % at 10 µM | TALL-104 LAMP-1 surface exposure, flow cytometry; cells stimulated with thapsigargin and PMA | hit rate 0.66% among 360,000;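 active = inhibition above about 55%, limit read from the data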
rCAG bind conf: r(CAG) RNA repeat binding, confirmation; shares compounds with rCAG RNA binder; hit rate 70% among 4,300; inhibition, % at 3 µM; TO-PRO-1 dye displacement fluorescence;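 active = inhibition above a per-plate cutoff, the mean inhibition of sample wells plus 3 SD, cut at about 35% in these data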;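 note: loss of TO-PRO-1 fluorescence as compound displaces dye from 1x1 AA loop RNA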
DNA CAG counter: DNA CAG dye complex inhibition counter-screen. shares compounds with rCAG RNA binder. d(CAG) DNA oligo TO-PRO-1 dye displacement, fluorescence. inhibition, % at 3 µM. hit rate 94% among 4,300. AID 652068;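 active = inhibition above its plate's cutoff, the mean test-well inhibition plus 3 SD, cut at about 4.8% in these data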;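 note: hits displace the dye from DNA and so lower well fluorescence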
Each line names hits and unclear results; the compound was inactive in the other large screens (follow-up assays come after a bar, where shown).

COc1ccc(NC(=O)c2ccccc2NS(=O)(=O)c2ccc(C)cc2)c([N+](=O)[O-])c1	rCAG RNA binder 56 | rCAG bind conf 60 | DNA CAG counter 25
O=C(COC(=O)c1ccc([N+](=O)[O-])cc1)Nc1ccccc1C(=O)NC1CC1	none
Cc1cc(C)c(C)c(S(=O)(=O)N2CCC(C(=O)Nc3ccc(S(=O)(=O)N4CCOCC4)cc3)CC2)c1C	none
COc1cc(NS(=O)(=O)c2ccc(N/C=C(\C#N)c3nc4ccccc4o3)cc2)nc(OC)n1	rCAG RNA binder 68 | rCAG bind conf 67 | DNA CAG counter 31
CC1(C(=O)NS(=O)(=O)c2ccc(Cl)cc2)CCN1C(=O)c1ccccc1CCc1ccccc1 (stereo unspecified)	rCAG RNA binder 44.7 | rCAG bind conf 58.5 | DNA CAG counter 19.6
CCCSc1nnc(NC(=O)CSc2nc3[nH]c(=O)cc(O)c3s2)s1	rCAG RNA binder 37 | rCAG bind conf inactive | DNA CAG counter 7.8
Cc1ccc([C@@H]2CC=C(C(=O)O)[C@H](c3ccccc3)N2S(=O)(=O)c2ccccc2C)cc1	rCAG RNA binder 55 | rCAG bind conf 57 | DNA CAG counter 20
Cc1ccc(S(=O)(=O)NC(=O)C2(C)CCN2C(=O)C2(c3ccc(Cl)cc3)CCC2)cc1 (stereo unspecified)	rCAG RNA binder 42.5 | rCAG bind conf 38.7 | DNA CAG counter 10.0
CC(=O)NCC(=O)NC1CC(C)(C)Cc2c1cnn2-c1ccccc1 (stereo unspecified)	none
Cc1cccc(-c2cccc3c4c([nH]c23)[C@@H]2C[C@H](N(C)C(=O)C3CCCCC3)[C@H]([C@H](C)O)CN2CC4)c1	none (no result: PG9 binder, ABCB6 inh MLPCN, Granule exo inh)
O=C(Nc1cccc(Cl)c1)Nc1nc(-c2ccccc2)cs1	rCAG RNA binder 50 | rCAG bind conf inactive | DNA CAG counter 20
Cc1nn(-c2cccc(C(F)(F)F)c2)c(Cl)c1/C=N/Nc1cccc(C(=O)O)c1	rCAG RNA binder 44 | rCAG bind conf 57 | DNA CAG counter 19
COc1ccc(-c2cc(C(=O)Nc3ccc(S(=O)(=O)Nc4ncccn4)cc3)c3ccccc3n2)cc1	rCAG RNA binder 58 | rCAG bind conf 56 | DNA CAG counter 22
CC(/C=C/c1ccco1)=N\NC(=O)c1cccnc1	none
COC(=O)[C@]12C[C@H](CC(=O)NCCCCc3ccccc3)C(=O)N(CCC3=CCCCC3)C1=C[C@H](C1CCCC1)O[C@@H]2C	none (no result: PG9 binder, ABCB6 inh MLPCN, Granule exo inh)
Cc1ccc(NC(=O)c2ccccc2NS(=O)(=O)c2ccc(Cl)s2)cc1S(=O)(=O)N1CCOCC1	rCAG RNA binder 86.6 | rCAG bind conf 90.1 | DNA CAG counter 68.9
COc1ccccc1NC(=O)c1ccccc1NS(=O)(=O)c1cccs1	rCAG RNA binder 37 | rCAG bind conf inactive | DNA CAG counter 5.3
O=C(CCN1C(=O)/C(=C/c2ccc3c(c2)OCO3)SC1=S)Nc1cccc(C(=O)O)c1	none
Clc1nssc1=Nc1ccccc1	none (no result: PG9 binder, rCAG RNA binder)
Cc1cc(O)c2c(c1)C(=O)c1cc(O)cc(O)c1C2=O	none
COc1ccc(CCN(Cc2cccs2)S(=O)(=O)c2ccc(C(=O)O)cc2)cc1OC	rCAG RNA binder 36 | rCAG bind conf 37 | DNA CAG counter 5.5
O=C(COCc1ccncc1)N1CCN(c2ccc(F)cc2Cl)CC1	none (no result: PG9 binder, ABCB6 inh MLPCN, Granule exo inh)
O=C(CSc1nc2[nH]c(=O)cc(O)c2s1)Nc1nncs1	none
O=C(CSc1nnnn1-c1cccc2ccccc12)NC(C(=O)O)(c1ccccc1)c1ccccc1	rCAG RNA binder 46.2 | rCAG bind conf 35.6 | DNA CAG counter 10.1
O=C(NC1CCCC1)C(c1cccnc1)N(Cc1ccc(F)cc1)C(=O)c1csnn1 (stereo unspecified)	none
COc1ccc(CNC(=O)C/C(C)=N/NC(=O)c2ccc(OC)cc2OC)cc1	none
CC1(C(=O)NS(=O)(=O)c2cccs2)CCN1C(=O)c1ccccc1CCc1ccccc1 (stereo unspecified)	rCAG RNA binder 43.8 | rCAG bind conf inactive | DNA CAG counter 7.0
[N-]=C=C1C(=S)NC(=O)[C@H]([n+]2ccccc2)[C@H]1c1ccc(Cl)cc1	rCAG RNA binder 43.6 | rCAG bind conf 64.0 | DNA CAG counter 27.7
O=C(O)CC1S/C(=N/N=C/c2ccc(-c3ccc(Cl)cc3[N+](=O)[O-])o2)NC1=O (stereo unspecified)	rCAG RNA binder 43 | rCAG bind conf inactive | DNA CAG counter 6.6
O=C(O)COc1ccccc1/C=C1\SC(=O)N(Cc2ccc(F)cc2)C1=O	rCAG RNA binder 37.1 | rCAG bind conf 39.1 | DNA CAG counter 5.0
Cc1ccc(NS(=O)(=O)c2ccc(NC(=O)c3ccccc3C(=O)O)cc2)c(C)c1	none
O=C(Nc1ccc2c(c1)OCO2)c1cc(-c2ccc(O)cc2)on1	none
Cc1ccc(OCc2nnn(CC(=O)NS(=O)(=O)c3c(C)noc3C)c2-c2ccccc2)cc1	rCAG RNA binder 61 | rCAG bind conf 67 | DNA CAG counter 19
Cc1ccc(S(=O)(=O)N2[C@@H](c3cccc(Cl)c3)C(C(=O)O)=CC[C@H]2c2ccc3c(c2)OCO3)cc1	rCAG RNA binder 67 | rCAG bind conf 69 | DNA CAG counter 31
C1=C(c2ccccc2)Nc2ncnn2C1c1ccccc1 (stereo unspecified)	none
O=C(NN=Cc1ccc(O)cc1O)c1ccccc1NS(=O)(=O)c1cccs1	rCAG RNA binder 43 | rCAG bind conf 41 | DNA CAG counter 14
CCOc1ccc(Br)cc1S(=O)(=O)Nc1cccc(S(=O)(=O)Nc2ccccc2C(=O)O)c1	rCAG RNA binder 78 | rCAG bind conf 83 | DNA CAG counter 48
COc1ccc(CC(=O)Nc2nc(-c3ccc(F)c(F)c3)cs2)cc1	none
CCOC(=O)Cc1csc(NS(=O)(=O)c2ccc3c4c(cccc24)C(=O)N3CC)n1	rCAG RNA binder 56 | rCAG bind conf 47 | DNA CAG counter 13
COc1cc2c(C(=O)NCCCOC(C)C)cn(CC(C)C)c(=O)c2cc1OC	none
FC(F)(F)c1ccc(Cl)c(N/N=C/c2ccc(N3CCOCC3)s2)c1	none
C/C=C1\NC(=O)[C@H](C)NC(=O)[C@@H](NC(=O)[C@@H](Cc2ccc(O)cc2)NC(=O)[C@@H](NC(=O)/C(C)=C/C)C(C)C)[C@@H](C)OC(=O)[C@H](CCCCc2ccc(O)cc2)NC(=O)[C@@H](CCC(=O)O)NC1=O	rCAG RNA binder 36 | rCAG bind conf inactive | DNA CAG counter 6.7
CCOC(=O)c1ccc(N2C(=O)c3n[nH]c(-c4ccco4)c3C2c2cccc([N+](=O)[O-])c2)cc1 (stereo unspecified)	rCAG RNA binder 74 | rCAG bind conf inactive | DNA CAG counter 14
CCN(CC)S(=O)(=O)c1ccc(NC(=O)COC(=O)c2cc(S(=O)(=O)Nc3ccc(OC)cc3)ccc2O)cc1	rCAG RNA binder 36.1 | rCAG bind conf 60.8 | DNA CAG counter 25.9
O=C1N/C(=N/S(=O)(=O)Cc2ccccc2)S/C1=C/c1ccc2c(c1)OCO2	rCAG RNA binder 66 | rCAG bind conf 56 | DNA CAG counter 19
CCc1nnc(NS(=O)(=O)c2ccc(NC(=S)NC(=O)c3ccc(Br)cc3)cc2)s1	rCAG RNA binder 83 | rCAG bind conf 80 | DNA CAG counter 49

Screening data from PubChem BioAssay.
